Reference: PubChem BioAssay (EPA / NIEHS)
Records with an inconclusive call do not appear. The source made the active and inactive calls. Rule for the calls, unless noted: active = hit-call score of the fitted dose curve at least 0.9, where 1 is the maximum; inactive = score below 0.9.

How the values were obtained:
[1] = CCTE_Shafer_MEA_acute_spike_number: CCTE's Neural Acute Assay for Total Number of Spikes, Shafer Lab (AID 2284008);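 for AC50: curve fitted for decrease in spike count so AC50 reflects inhibitors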
Outline: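 Rat cortical cultures, DIV 13/15, 37 C. 40 min baseline rec, cpd 0.03-40 uM, 40 min post-dose rec. Band-pass 300-5000 Hz, spike threshold 8x rms; % change in spike count per well, DMSO neg ctrl, loss-of-signal fit.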

[2] = CCTE_Shafer_MEA_acute_firing_rate_mean: CCTE's Neural Acute Assay for Mean Firing Rate, Shafer Lab (AID 2284009);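 note: analyzed for loss of signal so actives lower firing rate relative to DMSO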
Outline: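 Rat cortical neuron cultures matured to DIV 13 or 15, equilibrated 20 min at 37 C, then recorded 40 min for baseline. Compound (0.03-40 uM) added and a further 40 min recorded; percent change in mean firing rate calculated per well.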

[3] = CCTE_Harrill_HTTr_Viability_MCF7: CCTE's 6-hour Cell Viability Assessment for the High-Throughput Transcriptomics (HTTr) Platform, in MCF-7 cells cultured in DMEM + 10% fetal bovine serum, Harrill Lab (AID 2284010)
Outline: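 Propidium iodide exclusion, imaged by high-content analysis, gauged viability after a six-hour exposure across eight concentrations. Cells were MCF-7 grown in DMEM with 10% fetal bovine serum; fits run in both directions against DMSO.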

[4] = CCTE_Harrill_HTTr_Apoptosis_MCF7: CCTE's 6-hour Apoptosis Assessment for the High-Throughput Transcriptomics (HTTr) Platform, in MCF-7 cells cultured in DMEM + 10% fetal bovine serum, Harrill Lab (AID 2284011)
Outline: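 Read-out: CellEvent Caspase 3/7 Green signal by high content imaging, gain-of-signal indicating apoptosis. MCF-7 cells, DMEM + 10% FBS, eight-point dilution series, 6 h exposure. Curves fitted bidirectionally relative to DMSO negative control.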

[5] = CCTE_Shafer_MEA_acute_burst_number: CCTE's Neural Acute Assay for Single-Electrode Bursts, Shafer Lab (AID 2284013)
Outline: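 Percent change in single-electrode burst number per well, from 40-min recordings taken before and after adding compound (0.03-40 uM) to primary rat cortical neurons on MEA plates at DIV 13 or 15, 37 C.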

[6] = CCTE_Shafer_MEA_acute_burst_duration_mean: CCTE's Neural Acute Assay for Mean Burst Duration, Shafer Lab (AID 2284014);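 note: hits are decreases in mean burst duration relative to DMSO controls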
Outline: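 Rat cortical cultures, DIV 13/15; 40 min baseline, then 40 min with compound (0.03-40 uM), 37 C. Spikes: 300-5000 Hz band-pass, 8x rms threshold. Read-out: % change in mean single-electrode burst duration, DMSO-referenced, loss direction.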

[7] = CCTE_Shafer_MEA_acute_per_burst_spike_number_mean: CCTE's Neural Acute Assay for Average Number of Spikes Per Burst, Shafer Lab (AID 2284015);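 note: hits are decreases in mean spikes per burst versus baseline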
Outline: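 Read-out: percent change in mean spikes per burst, each well's post-exposure 40-min recording versus its own 40-min baseline. Rat cortical cultures, DIV 13 or 15, compounds 0.03-40 uM; DMSO is negative control, loss-of-signal fitting.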

[8] = CCTE_Shafer_MEA_acute_interburst_interval_mean: CCTE's Neural Acute Assay for Mean Interburst Interval, Shafer Lab (AID 2284016);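 note: percent change of mean interburst interval versus each well's own pre-dose baseline; curves fitted for decrease in interburst interval relative to DMSO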
Outline: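 Rat cortical cultures, DIV 13/15; 20 min equilibration, 40 min baseline, compound 0.03-40 uM, 40 min re-recording, 37 C. Spikes detected at 8x rms noise (300-5000 Hz band-pass). Endpoint: % change in interburst interval, fitted in loss direction vs DMSO.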

[9] = molecular target: Nucleoli Translocation, AR (gene 367) (UniProt P10275); assay: UPITT_HCI_U2OS_AR_TIF2_Nucleoli_Antagonist: University of Pittsburgh U2OS Androgen Receptor-Transcriptional Intermediary Factor 2 (AR-TIF2) Antagonism High Content Imaging Assay for Nucleoli Translocation (AID 2283997; active = hit-call score of the fitted dose curve at least 0.9, where 1 is the maximum)
Nucleoli Translocation, AR (gene 367), sequence (P10275 whole entry, looked up, the tested form may be a part): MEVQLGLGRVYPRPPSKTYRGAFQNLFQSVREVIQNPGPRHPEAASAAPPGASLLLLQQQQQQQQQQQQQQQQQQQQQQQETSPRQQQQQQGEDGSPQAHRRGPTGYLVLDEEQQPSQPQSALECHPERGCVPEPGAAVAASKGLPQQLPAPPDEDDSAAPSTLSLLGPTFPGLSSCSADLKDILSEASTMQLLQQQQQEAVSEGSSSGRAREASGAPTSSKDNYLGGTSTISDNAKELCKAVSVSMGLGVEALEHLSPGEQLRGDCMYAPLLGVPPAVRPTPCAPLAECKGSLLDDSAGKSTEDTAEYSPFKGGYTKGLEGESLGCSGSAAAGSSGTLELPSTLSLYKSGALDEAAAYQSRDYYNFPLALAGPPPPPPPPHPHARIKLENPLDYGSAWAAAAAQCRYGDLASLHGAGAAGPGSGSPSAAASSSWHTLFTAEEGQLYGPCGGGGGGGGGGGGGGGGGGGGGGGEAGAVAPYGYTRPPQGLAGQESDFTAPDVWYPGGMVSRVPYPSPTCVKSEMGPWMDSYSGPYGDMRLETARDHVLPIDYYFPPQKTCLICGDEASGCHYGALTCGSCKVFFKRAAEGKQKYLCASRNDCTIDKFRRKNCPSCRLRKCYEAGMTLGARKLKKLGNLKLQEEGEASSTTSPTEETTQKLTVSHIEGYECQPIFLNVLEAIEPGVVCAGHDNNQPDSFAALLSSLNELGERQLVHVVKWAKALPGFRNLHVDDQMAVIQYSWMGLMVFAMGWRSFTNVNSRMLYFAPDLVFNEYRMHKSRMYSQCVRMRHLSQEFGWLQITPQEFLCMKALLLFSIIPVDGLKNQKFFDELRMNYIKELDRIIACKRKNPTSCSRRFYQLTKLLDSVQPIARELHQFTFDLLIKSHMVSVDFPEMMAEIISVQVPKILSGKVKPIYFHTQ
Outline: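 Compounds are added at 20 uM final concentration in 0.2% DMSO to U2OS cells carrying AR-RFP and TIF2-GFP fusions. Nucleolar AR-RFP fluorescence is then quantified by automated imaging. Antagonism is fitted positively against DHT baseline.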

[10] = molecular target: Ratio of Nucleoli Translocation and Cytoplasm, AR (gene 367) (UniProt P10275); assay: UPITT_HCI_U2OS_AR_TIF2_Nucleoli_Cytoplasm_Ratio_Agonist: University of Pittsburgh U2OS Androgen Receptor-Transcriptional Intermediary Factor 2 (AR-TIF2) Agonism High Content Imaging Assay for Ratio of Nucleoli Translocation and Cytoplasm (AID 2284000; active = hit-call score of the fitted dose curve at least 0.9, where 1 is the maximum;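 note: hits raise the red nucleolar to cytoplasm ratio above vehicle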)
Ratio of Nucleoli Translocation and Cytoplasm, AR (gene 367), sequence (P10275 whole entry, looked up): as the sequence (P10275 whole entry, looked up, the tested form may be a part) above
Outline: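 Human osteosarcoma U2OS line, AR-RFP plus TIF2-GFP; compounds 0.195–50 uM final, 0.5% DMSO. Readout: nucleolar/cytoplasmic RFP ratio by HCI, positive direction vs DMSO baseline.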

[11] = molecular target: THRB (gene 7068) (UniProt P10828); assay: TOX21_TRB_BLA_Agonist_Followup_ratio: Tox21 Thyroid Hormone Receptor beta Agonism Beta-lactamase (BLA) Follow-Up Assay, Ratio (AID 2283954; active = hit-call score of the fitted dose curve at least 0.9, where 1 is the maximum)
THRB (gene 7068), sequence (P10828 whole entry, looked up, the tested form may be a part): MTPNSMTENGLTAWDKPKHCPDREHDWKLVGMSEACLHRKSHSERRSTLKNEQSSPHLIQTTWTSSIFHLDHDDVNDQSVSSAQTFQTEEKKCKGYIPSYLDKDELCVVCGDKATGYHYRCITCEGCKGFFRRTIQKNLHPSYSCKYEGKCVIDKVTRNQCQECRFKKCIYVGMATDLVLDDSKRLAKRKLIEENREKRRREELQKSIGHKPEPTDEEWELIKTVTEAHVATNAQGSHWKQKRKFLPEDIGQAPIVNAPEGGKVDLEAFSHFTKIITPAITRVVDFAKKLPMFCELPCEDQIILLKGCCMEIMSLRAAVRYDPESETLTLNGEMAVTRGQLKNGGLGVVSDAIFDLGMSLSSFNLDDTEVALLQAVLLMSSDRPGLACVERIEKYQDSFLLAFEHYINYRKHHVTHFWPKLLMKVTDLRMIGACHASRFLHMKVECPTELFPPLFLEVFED
Outline: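 Agonist mode: compounds (11-point, triplicate) incubated 18 h with HEK293T cells carrying GAL4-DBD/human TRβ-LBD and UAS-β-lactamase. Blue/green (460/530 nm) FRET ratio read after 2 h CCF4-AM loading; CellTiter-Glo viability run in the same plates.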

[12] = molecular target: THRB (gene 7068) (UniProt P10828); assay: TOX21_TRB_COA_Agonist_Followup_ratio: Tox21 Thyroid Hormone Receptor beta Agonism through Coactivator Recruitment Follow-Up Assay, Ratio (AID 2283963)
Outline: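 First, the GST-fused TRβ ligand-binding domain (5.0 nM) was incubated with test compound in 0.10% BSA. Next, fluorescein-tagged SRC-2 peptide (200 nM) and terbium anti-GST antibody (2 nM) were added. Finally, TR-FRET emission ratios were normalized against DMSO and T3 controls.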

[13] = molecular target: Retinoic acid receptor RXR-alpha (Homo sapiens) (UniProt P19793); assay: TOX21_TR_RXR_BLA_Agonist_Followup_ratio: Tox21 Thyroid Hormone Receptor beta Retinoid X Receptor alpha (RXRa) Agonism Beta-lactamase (BLA) Follow-Up Assay, Ratio (AID 2283968; active = hit-call score of the fitted dose curve at least 0.9, where 1 is the maximum)
Retinoic acid receptor RXR-alpha (Homo sapiens), sequence (P19793 whole entry, looked up): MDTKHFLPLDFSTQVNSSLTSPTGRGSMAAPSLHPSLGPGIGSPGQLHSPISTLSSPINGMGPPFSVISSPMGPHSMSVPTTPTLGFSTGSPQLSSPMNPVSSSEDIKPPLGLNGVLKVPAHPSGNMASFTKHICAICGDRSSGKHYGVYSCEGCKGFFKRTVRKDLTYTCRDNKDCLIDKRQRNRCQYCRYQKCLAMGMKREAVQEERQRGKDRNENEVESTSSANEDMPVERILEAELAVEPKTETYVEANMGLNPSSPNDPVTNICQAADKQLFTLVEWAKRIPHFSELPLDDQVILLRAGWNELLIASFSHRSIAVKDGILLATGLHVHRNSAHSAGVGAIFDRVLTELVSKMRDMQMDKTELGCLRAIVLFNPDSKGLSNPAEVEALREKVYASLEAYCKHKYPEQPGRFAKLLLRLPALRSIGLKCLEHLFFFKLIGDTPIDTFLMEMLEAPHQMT
Outline: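 Agonist mode: compounds given to RXRa-bla HEK293T cells at 11 concentrations, triplicate, 16 h at 37C/5% CO2. Readout is the 460:530 nm blue/green ratio after 2 h substrate loading at room temperature; DMSO baseline, 9-cis retinoic acid control.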

[14] = molecular target: Nucleoli Translocation, AR (gene 367) (UniProt P10275); assay: UPITT_HCI_U2OS_AR_TIF2_Nucleoli_Agonist: University of Pittsburgh U2OS Androgen Receptor-Transcriptional Intermediary Factor 2 (AR-TIF2) Agonism High Content Imaging Assay for Nucleoli Translocation (AID 2283998; active = hit-call score of the fitted dose curve at least 0.9, where 1 is the maximum)
Outline: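 RFP-AR / GFP-TIF2 cells; cpds diluted in serum-free medium; single-point screen 20 uM final (0.2% DMSO), actives confirmed in triplicate; conc-response 0.195–50 uM final (0.5% DMSO). Readout: nucleolar red fluorescence, positive direction vs DMSO.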

[15] = molecular target: Ratio of Nucleoli Translocation and Cytoplasm, AR (gene 367) (UniProt P10275); assay: UPITT_HCI_U2OS_AR_TIF2_Nucleoli_Cytoplasm_Ratio_Antagonist: University of Pittsburgh U2OS Androgen Receptor-Transcriptional Intermediary Factor 2 (AR-TIF2) Antagonism High Content Imaging Assay for Ratio of Nucleoli Translocation and Cytoplasm (AID 2283999; active = hit-call score of the fitted dose curve at least 0.9, where 1 is the maximum;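 note: antagonists lower the DHT-driven ratio of nucleolar to cytoplasmic red signal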)
Outline: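 High-content imaging of red fluorescence ratio, nucleoli versus cytoplasm, in U2OS expressing AR-RFP and TIF2-GFP, fitted relative to DHT. Compounds tested once at 20 uM final, then 0.195 to 50 uM final in serial dilution.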

[16] = CCTE_Harrill_HTTr_CellCount_MCF7: CCTE's Cell Proliferation Assessment for the High-Throughput Transcriptomics (HTTr) Platform, Harrill Lab (AID 2284012; active = hit-call score of the fitted dose curve at least 0.9, where 1 is the maximum;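 note: cells exposed to compound for six hours; intended direction is loss of nuclei count meaning fewer cells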)
Outline: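 Cell count from high-content imaging of Hoechst-labeled nuclei serves as viability/growth readout. Chemicals were applied to MCF-7 cells in eight concentrations for six hours, with fitting in both directions relative to DMSO.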

[17] = TOX21_TR_RXR_BLA_Agonist_Followup_viability: Viability Assessment in the Tox21 Thyroid Hormone Receptor beta Retinoid X Receptor alpha (RXRa) Agonism Beta-lactamase (BLA) Follow-Up Assay (AID 2283970; active = hit-call score of the fitted dose curve at least 0.9, where 1 is the maximum)
Outline: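 CellTiter-Glo ATP luciferase read-out of cell viability, multiplexed with the beta-lactamase reporter run. RXRa-bla HEK293T cells in charcoal-stripped serum medium were exposed 16 h at 37C; data fitted both directions relative to DMSO.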

[18] = test system: DIO1 (gene 1733); assay: CCTE_GLTED_hDIO1: CCTE's human Deiodinase 1 (DIO1) Inhibition Assay, Great Lakes Toxicology and Ecology Division (GLTED) Lab (AID 2283987; active = hit-call score of the fitted dose curve at least 0.9, where 1 is the maximum;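 note: isolated human DIO1 enzyme in a cell-free setup rather than cells; enzyme activity read as free iodide liberated from substrate via Sandell-Kolthoff colorimetry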)
Outline: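 Steps: human DIO1 enzyme plus test chemical, 3 h incubation; free iodide then quantified in a second Sandell-Kolthoff step by absorbance. DMSO served as negative control and baseline.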

Measured: AC50

CC(=O)[C@H]1CC[C@H]2[C@@H]3CC=C4C[C@@H](O)CC[C@]4(C)[C@H]3CC[C@]12C
active: [1] 7.9 nM | [2] 5.37 nM | [5] 14.4 nM
inactive: [3] | [4] | [6] | [7] | [8]

CCCCCCCCCCCCCOS(=O)(=O)O
inactive: [9] | [10]

CC(=O)OCCC(C)CC(C)(C)C (centres undefined)
inactive: [11] | [12] | [13] | [1] | [2] | [5] | [6] | [7] | [8]

c1ccc2c(c1)c1cccc3ccc4cccc2c4c31
inactive: [9] | [14] | [15] | [10] | [3] | [16]

Cc1cccc(C)c1[N+](=O)[O-]
inactive: [11] | [12] | [13] | [17]

NCCNCCN
inactive: [1] | [2] | [5] | [6] | [7] | [8]

BrC1CCC(Br)C(Br)CCC(Br)C(Br)CCC1Br (centres undefined)
inactive: [14] | [15] | [10] | [3] | [16]
active: [9] 43500 nM

CCN(CC)c1ccc(C(=C2C=CC(=[N+](CC)CC)C=C2)c2ccc(S(=O)(=O)O)cc2S(=O)(=O)[O-])cc1
inactive: [9] | [10]

C[Si](O[Si](C)(C)C)O[Si](C)(C)C
inactive: [9]

O=C[C@@H](O)[C@H](O)[C@H](O)CO
inactive: [9] | [14] | [15] | [10]

CCC(=O)OCc1ccccc1
inactive: [1] | [2] | [3] | [16] | [5] | [6] | [7] | [8]

CCCCCCCCCCCCCC(=O)O
inactive: [3] | [16]
active: [18] 166000 nM

CC(C)(COC(=O)c1ccccc1)COC(=O)c1ccccc1
inactive: [1] | [2] | [5] | [6] | [7] | [8]

C=CCOC(=O)CCC1CCCCC1
inactive: [1] | [2] | [3] | [16] | [5] | [6] | [7] | [8]

CCCOCC(C)O (centres undefined)
inactive: [9] | [14] | [15] | [10] | [3] | [4]

CN(C)C(=N)N=C(N)N
inactive: [1] | [2] | [3] | [16] | [5] | [6] | [7] | [8]

OC[C@H]1O[C@H](O[C@]2(CCl)O[C@H](CCl)[C@@H](O)[C@@H]2O)[C@H](O)[C@@H](O)[C@H]1Cl
inactive: [1] | [2] | [5] | [6] | [7] | [8]

CC(CCO)CCCC(C)(C)O (centres undefined)
inactive: [12] | [13]

Nc1cc([N+](=O)[O-])ccc1O
active: [1] 2980 nM | [7] 25100 nM
inactive: [2] | [5] | [6] | [8]

CCCCC[Si](OCC)(OCC)OCC
inactive: [9] | [10]

C=C[Si](OCC)(OCC)OCC
inactive: [1] | [2] | [5] | [6] | [7] | [8]

NCCCN1CCOCC1
inactive: [9] | [14] | [10]

Nc1ccc(S(N)(=O)=O)cc1
inactive: [11] | [12] | [13] | [17] | [3] | [4] | [16]

Cc1cc(C2(c3cc(C)c(O)cc3C)OS(=O)(=O)c3ccccc32)c(C)cc1O
active: [5] 148 nM
inactive: [1] | [2] | [3] | [4] | [16] | [6] | [7] | [8]

C[C@H]1C[C@@H]2[C@H]([C@@H](O)C[C@@]3(C)[C@H]2CC[C@]3(O)C(=O)CO)[C@@]2(C)C=CC(=O)C=C12
active: [1] 3 nM | [2] 3 nM | [5] 3 nM
inactive: [3] | [4] | [16] | [6] | [7] | [8]

CCCCCCCCC=O
inactive: [1] | [2] | [3] | [4] | [5] | [6] | [7] | [8]

NC(N)=NC(=O)c1nc(Cl)c(N)nc1N
inactive: [3]

OCCN1CCNCC1
inactive: [3]

OC1OC[C@@H](O)[C@H](O)[C@H]1O (some centres undefined)
inactive: [1] | [2] | [5] | [6] | [7] | [8]

c1ccc2[nH]ccc2c1
inactive: [9] | [14] | [15] | [10] | [3] | [16]

O=c1cc(-c2ccccc2)oc2cc(O)cc(O)c12
inactive: [9] | [15] | [10] | [3] | [4]
